The results in this text go back to PubChem BioAssay (NCATS).

Inconclusive results are not listed. Entries that show only a call come without a potency. The source made the active and inactive calls. Calls follow the shape of the dose curve; as a rule, active = well fitted curve in the direction sought with a large enough effect; inconclusive = small, poorly fitted or top-dose-only effect, or another doubt; inactive = no such curve, though single readings can be large; an effect the other way counts as inactive or inconclusive.

Voltage-gated inwardly rectifying potassium channel KCNH2 (Homo sapiens), sequence (Q12809 whole entry, looked up): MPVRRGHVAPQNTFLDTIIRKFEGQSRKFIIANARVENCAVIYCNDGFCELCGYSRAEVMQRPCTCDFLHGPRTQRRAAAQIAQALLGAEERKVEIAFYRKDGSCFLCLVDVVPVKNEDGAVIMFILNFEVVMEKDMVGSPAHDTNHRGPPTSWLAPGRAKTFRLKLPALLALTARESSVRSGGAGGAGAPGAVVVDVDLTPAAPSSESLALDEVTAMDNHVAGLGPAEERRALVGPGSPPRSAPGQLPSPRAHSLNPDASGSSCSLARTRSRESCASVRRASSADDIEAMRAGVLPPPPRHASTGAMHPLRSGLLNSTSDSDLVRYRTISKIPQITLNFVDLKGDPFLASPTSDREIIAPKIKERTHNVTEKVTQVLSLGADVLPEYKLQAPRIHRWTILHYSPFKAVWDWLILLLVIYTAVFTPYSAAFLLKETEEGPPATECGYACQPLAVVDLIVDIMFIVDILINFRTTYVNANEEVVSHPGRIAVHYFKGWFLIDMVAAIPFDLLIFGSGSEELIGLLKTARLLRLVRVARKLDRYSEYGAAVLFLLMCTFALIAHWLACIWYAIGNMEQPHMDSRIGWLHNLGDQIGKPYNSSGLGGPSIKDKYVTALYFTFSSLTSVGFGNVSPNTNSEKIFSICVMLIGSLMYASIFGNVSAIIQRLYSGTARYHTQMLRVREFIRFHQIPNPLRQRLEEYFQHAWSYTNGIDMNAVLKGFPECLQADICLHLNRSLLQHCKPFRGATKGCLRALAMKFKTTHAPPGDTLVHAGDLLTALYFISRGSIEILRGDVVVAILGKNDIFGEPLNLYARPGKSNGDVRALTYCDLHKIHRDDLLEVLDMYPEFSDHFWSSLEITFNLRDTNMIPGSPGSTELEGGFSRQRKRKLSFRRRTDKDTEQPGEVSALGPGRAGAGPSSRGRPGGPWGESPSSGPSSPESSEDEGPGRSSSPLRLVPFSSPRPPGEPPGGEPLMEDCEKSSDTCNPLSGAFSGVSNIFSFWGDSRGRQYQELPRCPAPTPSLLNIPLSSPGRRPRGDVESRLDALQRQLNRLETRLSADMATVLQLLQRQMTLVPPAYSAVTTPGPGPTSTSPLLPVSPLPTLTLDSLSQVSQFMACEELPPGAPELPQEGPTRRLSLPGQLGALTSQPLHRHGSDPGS

One assay addresses Voltage-gated inwardly rectifying potassium channel KCNH2 (Homo sapiens) (UniProt Q12809). Description: qHTS Assay for Small Molecule Inhibitors of the Human hERG Channel Activity (AID 588834).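 Also: lower thallium flux fluorescence means stronger hERG block; nearly all actives have a fitted effect of over 50% in size.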 Also: potency is read from the fitted curve at half-maximal effect. As to conditions: U2OS BacMam hERG, FluxOR thallium flux fluorescence; series mostly up to 46.1 µM. The gist of the method: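 Blockade is seen as reduced FluxOR thallium-flux fluorescence in U2OS cells expressing hERG from a BacMam construct, in Opti-MEM with 2% FCS. Concentration-response data fitted to the Hill equation for AC50.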
Turning to `COc1cc(S(C)=O)ccc1-c1nc2ncccc2[nH]1` (stereo not drawn), the Potency entry was “inactive”. Turning to `Cc1c(Cl)cccc1Nc1ncccc1C(=O)O`, the Potency result was “inactive”. Regarding `CC(C)CCCC(C)NC(C)C` (stereo not drawn), the Potency entry is “inactive”. On the same count and under the same terms, with `O=C(OCc1ccccc1)c1cccnc1` the entry was “inactive”; with `C[C@H](N)C(=O)N[C@@H](C)P(=O)(O)O`, “inactive”; with `O=C(O)CC/C=C\CC[C@@H]1[C@@H](N2CCCCC2)[C@@H](O)C[C@@H]1OCc1ccc(-c2ccccc2)cc1`, 0.501 µM (active). Still for that read-out and setting: under `CCC(C)[C@@H](N)C(=O)O` (stereo partly drawn) stands “inactive”; under `CC1CCC(NC(=O)N(CCCl)N=O)CC1` (stereo not drawn), “inactive”. The same measure, in the same setting: under `CCOC(=O)Cc1ccc(-c2ccccc2)cc1` stands “inactive”; under `CN(C)C=Nc1c(I)cc(I)c(CCC(=O)O)c1I`, “inactive”; under `O=C(O)CCC/C=C\C[C@@H]1[C@@H](/C=C/[C@@H](O)COc2cccc(C(F)(F)F)c2)[C@H](O)C[C@@H]1O`, “inactive”.

In the case of `CCC(Cc1c(I)cc(I)c(O)c1I)C(=O)O` (stereo not drawn), the Potency entry is “inactive”.

In the case of `O=C1CCC(=O)N1CO`, the Potency entry is “inactive”. Same read-out and setting: under `COC(=O)C(CN)c1c[nH]c2ccc(OC)cc12` (stereo not drawn) stands “inactive”; under `O=C1c2ccccc2C(=O)C1c1ccc(Cl)cc1`, “inactive”; under `O=C(c1cc2ccccc2o1)N1CCN(Cc2ccccc2)CC1`, “inactive”.

As to `CC(C)(C)c1ccc2c(S(=O)(=O)O)c(C(C)(C)C)ccc2c1`, the Potency entry was “inactive”. The same measure, in the same setting: with `CCCCCCCCCCCCCCCCCC[N+](C)(C)CCC[Si](OC)(OC)OC` the entry was “inactive”; with `CC(=O)Oc1cccc(C(=O)O)c1OC(C)=O`, “inactive”; with `N#Cc1ccc2c(c1)N(CCCN1CCC(O)CC1)c1ccccc1S2`, 14.1 µM (active). Take `C[C@@](Cc1ccc(O)c(O)c1)(NN)C(=O)O`: the Potency entry is “inactive”.

`O=C(CCCCCCCCCCCCC1CCCC1)Nc1ccc(S(=O)(=O)c2ccc(NC(=O)CCCCCCCCCCCCC3CCCC3)cc2)cc1`: the Potency result is “inactive”. Take `CCCC(=O)O`: the Potency result was “inactive”. The same measure, in the same setting: under `Cc1cccc(Nc2ncccc2C(=O)O)c1C` stands “inactive”. The same measure, in the same setting: under `CC(=O)[C@H]1CC[C@H]2[C@@H]3C=CC4=CC(=O)CC[C@@]4(C)[C@H]3CC[C@]12C` stands “inactive”; under `CC[C@H]1OC(=O)[C@H](C)[C@@H](O[C@H]2C[C@@](C)(OC)[C@@H](O)[C@H](C)O2)C(C)[C@@H](O[C@@H]2O[C@H](C)C[C@H](N(C)C)[C@@H]2O)[C@](C)(OC)C[C@@H](C)C(=O)[C@H](C)[C@@H](O)[C@]1(C)O` (stereo partly drawn), “inactive”; under `CC/C=C\C/C=C\C/C=C\CCCCCCCC(=O)O`, “inactive”. For `C[C@H]1O[C@@H](O[C@H]2[C@@H](O)C[C@H](O[C@H]3[C@@H](O)C[C@H](O[C@H]4CC[C@@]5(C)[C@H](CC[C@@H]6[C@@H]5C[C@@H](O)[C@]5(C)[C@@H](C7=CC(=O)OC7)CC[C@]65O)C4)O[C@@H]3C)O[C@@H]2C)C[C@H](O)[C@@H]1O`, the Potency result was “inactive”. The same measure, in the same setting: with `CC1CC(OC(=O)C(O)c2ccccc2)CC(C)(C)C1` (stereo not drawn) the entry was “inactive”; with `O=C1N=C2SCCN2C(=O)C1Cc1ccc(Cl)cc1` (stereo not drawn), “inactive”; with `CC12CCC(C[N+](C)(CCC[N+](C)(C)C)C1)C2(C)C` (stereo not drawn), “inactive”.

As for `O=C(O)Cc1nn(Cc2ccc(Br)cc2F)c(=O)c2ccccc12`, the Potency result is “inactive”. Still for that read-out and setting: with `CCCCCCOC(=O)c1cccnc1` the entry was “inactive”; with `NC(=S)NS(=O)(=O)c1ccc(N)cc1`, “inactive”.

Regarding `CN1C(C(=O)Nc2ccccn2)C(=O)c2sc(Cl)cc2S1(=O)=O` (stereo not drawn), the Potency entry was “inactive”. Same read-out and setting: under `O=S(=O)(O)CC(S)CS` (stereo not drawn) stands “inactive”; under `COc1ccc(C(=O)CCC(=O)O)c2ccccc12`, “inactive”.

Test system in the next assay: not listed separately
The assay is described as follows: S16 Schwann cell viability assay (CellTiter-Glo assay) (AID 624031).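 Also: native untransfected S16 rat Schwann cells; nearly all actives have a fitted effect of over 70% in size.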 As to conditions: S16 rat Schwann cells viability, 24 h; series mostly up to 57.5 µM. The gist of the method: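 Following overnight culture in 10% FBS DMEM, parental S16 rat Schwann cells are dosed for 24 h at 37 °C. Viability is read as CellTiter-Glo luminescence and expressed as % activity relative to DMSO (0%) and no-cell wells.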
On the technique in general: ATP-based viability assays read luminescence as a measure of living cells.
In the case of `COc1cc(S(C)=O)ccc1-c1nc2ncccc2[nH]1` (stereo not drawn), the Potency entry is “inactive”. With `Cc1c(Cl)cccc1Nc1ncccc1C(=O)O`, the Potency entry is “inactive”. Still for that read-out and setting: under `CC(C)CCCC(C)NC(C)C` (stereo not drawn) stands “inactive”. On the same count and under the same terms, with `O=C(OCc1ccccc1)c1cccnc1` the entry was “inactive”; with `C[C@H](N)C(=O)N[C@@H](C)P(=O)(O)O`, “inactive”; with `O=C(O)CC/C=C\CC[C@@H]1[C@@H](N2CCCCC2)[C@@H](O)C[C@@H]1OCc1ccc(-c2ccccc2)cc1`, “inactive”. Still for that read-out and setting: under `CCC(C)[C@@H](N)C(=O)O` (stereo partly drawn) stands “inactive”; under `CC1CCC(NC(=O)N(CCCl)N=O)CC1` (stereo not drawn), “inactive”. Take `CCOC(=O)Cc1ccc(-c2ccccc2)cc1`: the Potency result was “inactive”. Same read-out and setting: with `CN(C)C=Nc1c(I)cc(I)c(CCC(=O)O)c1I` the entry was “inactive”; with `O=C(O)CCC/C=C\C[C@@H]1[C@@H](/C=C/[C@@H](O)COc2cccc(C(F)(F)F)c2)[C@H](O)C[C@@H]1O`, “inactive”. Same read-out and setting: with `CCC(Cc1c(I)cc(I)c(O)c1I)C(=O)O` (stereo not drawn) the entry was “inactive”. Still for that read-out and setting: with `O=C1CCC(=O)N1CO` the entry was “inactive”; with `COC(=O)C(CN)c1c[nH]c2ccc(OC)cc12` (stereo not drawn), “inactive”. Consider `O=C1c2ccccc2C(=O)C1c1ccc(Cl)cc1`, for which the Potency result is “inactive”. Same read-out and setting: under `O=C(c1cc2ccccc2o1)N1CCN(Cc2ccccc2)CC1` stands “inactive”.

On to `CC(C)(C)c1ccc2c(S(=O)(=O)O)c(C(C)(C)C)ccc2c1`, for which the Potency entry was “inactive”. Regarding `CCCCCCCCCCCCCCCCCC[N+](C)(C)CCC[Si](OC)(OC)OC`, the Potency result was “inactive”. The same measure, in the same setting: with `N#Cc1ccc2c(c1)N(CCCN1CCC(O)CC1)c1ccccc1S2` the entry was “inactive”; with `C[C@@](Cc1ccc(O)c(O)c1)(NN)C(=O)O`, “inactive”; with `O=C(CCCCCCCCCCCCC1CCCC1)Nc1ccc(S(=O)(=O)c2ccc(NC(=O)CCCCCCCCCCCCC3CCCC3)cc2)cc1`, “inactive”. On the same count and under the same terms, with `CCCC(=O)O` the entry was “inactive”; with `Cc1cccc(Nc2ncccc2C(=O)O)c1C`, “inactive”. With `CC(=O)[C@H]1CC[C@H]2[C@@H]3C=CC4=CC(=O)CC[C@@]4(C)[C@H]3CC[C@]12C`, the Potency entry was “inactive”. Same read-out and setting: under `CC[C@H]1OC(=O)[C@H](C)[C@@H](O[C@H]2C[C@@](C)(OC)[C@@H](O)[C@H](C)O2)C(C)[C@@H](O[C@@H]2O[C@H](C)C[C@H](N(C)C)[C@@H]2O)[C@](C)(OC)C[C@@H](C)C(=O)[C@H](C)[C@@H](O)[C@]1(C)O` (stereo partly drawn) stands “inactive”.

With `CC/C=C\C/C=C\C/C=C\CCCCCCCC(=O)O`, the Potency result is “inactive”. Same read-out and setting: with `C[C@H]1O[C@@H](O[C@H]2[C@@H](O)C[C@H](O[C@H]3[C@@H](O)C[C@H](O[C@H]4CC[C@@]5(C)[C@H](CC[C@@H]6[C@@H]5C[C@@H](O)[C@]5(C)[C@@H](C7=CC(=O)OC7)CC[C@]65O)C4)O[C@@H]3C)O[C@@H]2C)C[C@H](O)[C@@H]1O` the entry was “inactive”; with `CC1CC(OC(=O)C(O)c2ccccc2)CC(C)(C)C1` (stereo not drawn), “inactive”; with `O=C1N=C2SCCN2C(=O)C1Cc1ccc(Cl)cc1` (stereo not drawn), “inactive”.

For `CC12CCC(C[N+](C)(CCC[N+](C)(C)C)C1)C2(C)C` (stereo not drawn), the Potency entry was “inactive”. The same measure, in the same setting: under `O=C(O)Cc1nn(Cc2ccc(Br)cc2F)c(=O)c2ccccc12` stands “inactive”; under `CCCCCCOC(=O)c1cccnc1`, “inactive”. On the same count and under the same terms, with `NC(=S)NS(=O)(=O)c1ccc(N)cc1` the entry was “inactive”; with `CN1C(C(=O)Nc2ccccn2)C(=O)c2sc(Cl)cc2S1(=O)=O` (stereo not drawn), “inactive”. The same measure, in the same setting: under `O=S(=O)(O)CC(S)CS` (stereo not drawn) stands “inactive”. Turning to `COc1ccc(C(=O)CCC(=O)O)c2ccccc12`, the Potency entry was “inactive”.
